Measurements taken from publication PMC5540273 (PLoS ONE, 2017).

Experiments:
Details in all cases: concentration: 1 μM, replicates: in singlicate; n = 1
[1] = system: TYK2(JH2domain-pseudokinase)
TYRO3 = system: TYRO3
ULK1 = system: ULK1
ULK2 = system: ULK2
ULK3 = system: ULK3
VEGFR2 = system: T1, VEGFR2
T1 construct: gene KDR

VPS34 = system: T2, VPS34
T2 construct: gene PIK3C3

VRK2 = system: VRK2
WEE1 = system: WEE1
WEE2 = system: WEE2
WNK1 = system: WNK1
WNK2 = system: WNK2
WNK3 = system: WNK3
WNK4 = system: WNK4
YANK1 = system: T3, YANK1
T3 construct: gene STK32A

YANK2 = system: T4, YANK2
T4 construct: gene STK32B

YANK3 = system: T5, YANK3
T5 construct: gene STK32C

YES = system: T6, YES
T6 construct: gene YES1

YSK1 = system: T7, YSK1
T7 construct: gene STK25

YSK4 = system: T8, YSK4
T8 construct: gene MAP3K19
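Further: KINOMEscan kinase panel screen.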

SMILES	%Inh [1] [%]	%Inh (TYRO3) [%]	%Inh (ULK1) [%]	%Inh (ULK2) [%]	%Inh (ULK3) [%]	%Inh (VEGFR2) [%]	%Inh (VPS34) [%]	%Inh (VRK2) [%]	%Inh (WEE1) [%]	%Inh (WEE2) [%]	%Inh (WNK1) [%]	%Inh (WNK2) [%]	%Inh (WNK3) [%]	%Inh (WNK4) [%]	%Inh (YANK1) [%]	%Inh (YANK2) [%]	%Inh (YANK3) [%]	%Inh (YES) [%]	%Inh (YSK1) [%]	%Inh (YSK4) [%]
COc1cc2c(cc1OCCN1CCNCC1)ncc1c3ccc(C#N)cc3[nH]c21	15	0	91.9	99.8	47	49	0	15	0	0	12	41	7	9	5	0	0	0	1	87
O=C(Nc1ccccc1F)NC1CCN(c2ccnc(Nc3ccc(F)cc3)n2)CC1 [GSK1379800]	43	0	0	0	6	0	0	4	21	0	9	6	37	34	0	0	1	4	0	14
COc1cc(Nc2nccc(N3CCC(NC(=O)Nc4cccc(C(C)=O)c4)C3)n2)cc(OC)c1OC (centres unmarked) [GSK1379753]	19	0	18	0	78	0	0	0	6	0	0	65	59	41	14	0	0	12	2	75
CCn1c(-c2nonc2N)nc2c(C#CC(C)(C)O)nc(OC[C@H](N)c3ccccc3)cc21 [GSK943949]	0	0	0	0	1	1	16	0	1	2	0	0	0	31	0	0	31	19	0	100
Cl.c1ccc(-c2ccc3c(Nc4ccc5[nH]ccc5c4)ccnc3c2)nc1 [GW440138]	27	0	0	0	6	98.3	0	40	8	6	0	13	35	55	0	0	0	40	0	51
FC(F)(F)c1ccc(/C=C/c2cncnc2Nc2ccc3[nH]c(Cc4ccccc4)nc3c2)cc1 [GW709199]	34	0	0	0	10	0	39	3	23	35	0	0	0	0	0	0	0	0	0	73
CC(=O)Nc1nc2cnc(Nc3cc(NC(=O)c4cccc(C5(C#N)CC5)c4Cl)ccc3C)nc2s1	0	15	0	6	0	40	22	0	0	32	0	0	0	0	0	12	25	82	0	0
Cn1cc(-c2[nH]c3cc(NC(=O)[C@H](N)C4CCCCC4)cc4c3c2C=NNC4=O)cn1	87	73	68	98.9	97.6	90.7	80	0	65	98.2	0	4	0	0	16	0	0	88	47	100
Nc1ncc(-c2ccc3nccc(-c4ccncc4)c3c2)cc1S(=O)(=O)N1CCOCC1 [GSK1627798]	21	0	0	0	6	0	93.3	0	0	3	0	0	4	9	4	0	22	0	0	88
Cc1ccc(C)c(NC(=O)NC2CCN(c3ccnc(Nc4ccc(F)cc4)n3)C2)c1 (centres unmarked) [GSK1379720]	48	0	0	0	10	0	0	45	4	0	5	0	43	48	0	0	28	9	0	29
O=C(NC1CCN(c2ccnc(Nc3ccc(F)cc3)n2)C1)c1cc2ccccc2s1 (centres unmarked) [GSK1379716]	31	0	0	1	32	0	38	0	50	0	20	22	33	46	0	20	29	20	19	14
Cl.c1ccc(-c2ccc3c(Nc4ccc5[nH]ncc5c4)ccnc3c2)nc1 [GW440137]	32	0	12	0	11	66	0	0	0	5	11	14	19	28	3	1	7	14	9	51
Cl.NC(=O)c1cccc(Nc2nccc(Nc3ccc(Oc4c(Cl)cccc4Cl)c(Cl)c3)n2)c1 [GW659009]	0	0	35	0	4	0	0	2	0	0	3	0	12	0	4	0	5	39	0	3
Cl.Cl.NCC(C(=O)Nc1cc(Br)c(-c2ccnc3[nH]ccc23)s1)c1ccccc1 (centres unmarked) [GSK1269851]	18	0	23	0	15	0	0	0	0	22	7	100	25	11	8	0	0	7	0	95.5
CN1CCN(CCCNc2nccc(-c3c(-c4ccc(F)cc4)nn4cc(C(F)(F)F)ccc34)n2)CC1 [GW621581]	12	0	20	0	8	0	8	0	0	0	3	13	0	0	0	8	0	1	0	9
c1ccc(-c2n[nH]cc2Nc2ccnc3ccccc23)nc1 [GW694077]	96.6	0	17	12	8	23	39	50	0	0	0	0	15	4	0	0	0	0	12	99.1
COc1cccc(-c2ccc3c(NC(=O)C4CC4)n[nH]c3n2)c1 [SB-710903]	64	0	0	0	9	0	0	66	14	15	45	57	66	87	0	2	0	13	0	92.3
CCCCc1nn2ncccc2c1-c1ccnc(Nc2ccc(N3CCN(C)CC3)cc2)n1 [GW684941]	93	1	23	6	17	94	15	50	4	9	11	31	54	56	78	74	25	81	0	57
Cc1cccc(Nc2nc(N[C@H]3CCNC3)ncc2C(N)=O)c1.Cl [GSK2197149]	97.7	0	30	11	42	0	13	22	0	8	0	0	0	0	19	0	18	41	52	90
Cn1cc(-c2ccc3c(c2)CCN3C(=O)Cc2cccc(Cl)c2)c2c(N)ncnc21 [GSK2606590]	13	0	11	0	18	49	1	0	0	0	13	18	25	5	10	0	21	21	18	98.2

SMILES	%Inh [1] [%]	%Inh (TYRO3) [%]	%Inh (ULK1) [%]	%Inh (ULK2) [%]	%Inh (ULK3) [%]	%Inh (VEGFR2) [%]	%Inh (VPS34) [%]	%Inh (VRK2) [%]	%Inh (WEE1) [%]	%Inh (WEE2) [%]	%Inh (WNK1) [%]	%Inh (WNK2) [%]	%Inh (WNK3) [%]	%Inh (WNK4) [%]	%Inh (YANK1) [%]	%Inh (YANK2) [%]	%Inh (YANK3) [%]	%Inh (YES) [%]	%Inh (YSK1) [%]	%Inh (YSK4) [%]
CN(C)S(=O)(=O)c1cc(-c2ccc3nccc(-c4cccc(S(N)(=O)=O)c4)c3c2)cnc1N [GSK1669921]	23	0	8	0	6	29	92.7	7	9	17	0	0	0	0	31	0	2	1	0	93.3
COc1ccc(Nc2nccc(N3CCC(NC(=O)Nc4cccc(OC)c4)C3)n2)cc1 (centres unmarked) [GSK1379742]	5	0	0	0	17	17	16	0	52	13	0	18	19	0	10	0	0	0	0	23
O=C(Nc1n[nH]c2nc(-c3ccc(O)cc3)ccc12)C1CC1 [SB-710363]	0	0	2	21	29	26	0	0	0	1	32	0	0	70	0	0	0	0	0	92.2
CSc1cccc2c(-c3ccncn3)c(-c3ccc(F)cc3)nn12 [GW514786]	24	0	0	0	3	0	14	23	6	1	0	1	22	24	23	24	2	4	0	0
c1ccc(-c2cnc3nccnn23)cc1 [AH20685]	3	0	5	0	0	0	0	0	33	0	0	2	1	0	6	0	0	0	0	0
Cn1cc(-c2ccc3c(c2)CCN3C(=O)Cc2cccc(F)c2)c2c(N)ncnc21 [GSK2603358]	64	0	14	0	27	75	0	23	0	0	13	0	48	59	0	0	4	22	31	98.2
COc1cccc(NC(=O)NC2CCN(c3ccnc(Nc4cc(OC)c(OC)c(OC)c4)n3)C2)c1 (centres unmarked) [GSK1379763]	38	0	3	0	88	43	20	0	20	0	8	11	26	11	1	0	4	1	6	31
COc1cc(Nc2nccc(-c3c(-c4cccc(NC(=O)c5c(F)cccc5F)c4)nn4ccccc34)n2)cc(OC)c1OC [GSK323521]	0	0	0	0	18	0	12	0	0	6	27	59	54	19	11	0	14	8	3	93.6
c1ccc(Oc2ccc(Nc3ccnc4cc(-c5ccc(CNCCN6CCOCC6)o5)ccc34)cc2)nc1 [GW567145]	13	0	14	0	7	0	2	30	1	0	0	21	43	8	0	0	32	48	2	35
COc1ccc(-c2coc3ccc(-c4nnc(SCc5ccc(OC)c(C(F)(F)F)c5)o4)cc23)cc1	1	16	0	6	16	17	11	0	0	0	0	31	0	4	10	0	0	12	0	20
COc1cc(Nc2nccc(-c3c(-c4cccc(NC(=O)c5c(F)cccc5F)c4)nn4ncccc34)n2)cc(OC)c1OC [GSK327238]	0	100	14	0	30	96.1	11	11	10	5	1	0	0	0	50	89	56	100	56	7
Cc1ccc(C(=O)N2CC[C@@H](O)C2)cc1-n1c(C)cc(OCc2ccc(F)cc2F)c(Br)c1=O	0	0	0	0	0	0	0	0	0	0	0	0	0	0	0	0	0	20	0	0
CC(=O)N1CCN(c2ccc(Nc3nccc(-c4sc(C(C)C)nc4-c4cccc(NS(=O)(=O)c5cccc(Cl)c5)c4)n3)cn2)CC1 [GSK1660437]	0	40	37	4	62	26	0	0	0	0	2	11	0	0	3	77	0	92.4	0	9
Oc1cc(Nc2ccnc3cc(I)ccc23)ccc1F [GW552771]	25	54	9	0	29	31	0	36	0	0	1	4	34	35	10	22	31	26	0	79
Cc1ccc(F)c(C(=O)Nc2cccc(-c3nn4ccccc4c3-c3ccnc(Nc4cccc(F)c4)n3)c2)c1F [GSK361061]	0	86	100	0	11	42	7	0	22	11	0	6	3	0	6	47	6	95.3	0	0
O=C(Nc1n[nH]c2cc(-c3ccoc3)ccc12)C1CC1 [SB-738481]	7	0	0	1	10	32	0	0	0	0	0	0	0	7	0	0	0	3	0	89
Clc1ccc(-c2nn3ncccc3c2-c2ccnc(Nc3ccc4c(c3)OCCO4)n2)cc1 [GW829116]	0	0	0	0	0	29	0	16	0	0	0	0	0	0	0	21	0	45	0	0
CCS(=O)(=O)c1ccc(OC)c(Nc2nccc(-c3c(-c4cccc(NC(=O)c5c(F)cccc5F)c4)nn4ncccc34)n2)c1 [GSK326180]	26	0	12	0	25	16	0	0	17	5	17	35	18	14	0	56	24	90.1	0	33
C[C@@H]1CC[C@@H](C(=O)Nc2ccccc2)CN1c1cc(-c2ccc3c(N)n[nH]c3c2)nc(N)n1 [GSK2286062]	2	0	8	0	4	0	0	1	0	0	0	0	33	0	15	0	17	0	21	29
Cc1occc1-c1ncc(OC[C@@H](N)Cc2c[nH]c3ccccc23)cc1-c1ccc2[nH]nc(C)c2c1.O=C(O)C(F)(F)F [GSK682037]	0	0	4	0	3	7	3	78	5	8	11	7	0	0	96.5	95	94.5	38	17	99.5
